In PubChem BioAssay (Tox21):
Results filed as inconclusive are left out. Where a call stands in place of a potency, no number is given. The source made the active and inactive calls. Calls come from the whole dose curve.

test: cAMP Responsive Elements (CRE) small molecule agonists, cell-based qHTS assay (AID 1963590); settings: CRE-bla HEK293T, beta-lactamase FRET ratio, 3 h; series mostly up to 92.4 µM
Description: U.S. Tox21 Program National Center for Advancing Translational Sciences [NCATS] Division of Preclinical Innovation [DPI] U.S. Environmental Protection Agency [EPA] National Institutes of Environmental Health Sciences [NIEHS] National Toxicology Program [NTP] U.S. Food and Drug Administration [FDA] Tox21 Assay Overview: CREB (cyclic-AMP Responsive Element Binding Protein) is a cellular transcription factor. It binds to certain DNA sequences called cAMP Responsive Elements (CRE) and regulates the transcription of the genes. […] This cell line can be used to find agonists/antagonists of the cyclic AMP signaling pathway. The activation of the report gene under culture conditions can be detected by fluorescence intensity. This cell line has been used to screen the Tox21 10K compound library to identify agonists that induce oxidative stress.
Tox21 Assay Protocol Summary: CRE-bla Hek 293T cells were suspended in assay medium (DMEM containing 10% dialyzed FBS, 0.1 mM NEAA, 1 mM sodium pyruvate and 25 mM HEPES) and dispensed at 2,000 cells/5 uL /well into 1536-well black wall/clear bottom plates using a Multidrop Combi (ThermoFisher Scientific, Waltham, MA) dispenser. After the assay plates were incubated at 37 C/5% CO2 for 18 hrs, 23 nL of compounds dissolved in DMSO, positive controls or DMSO only was transferred to the assay plate by a pintool workstation (Kalypsys, San Diego, CA). After the plates were incubated at 37 C/5% CO2 for 3 hrs, 1 uL of LiveBLAzer B/G FRET substrate (Invitrogen, Carlsbad, CA) was added to each well using Bioraptr Flying Reagent Dispenser (FRD, Aurora Discovery, San Diego, CA). The plates were incubated at room temperature for 2 h.

Compound	Potency
COc1cc(N)ccc1C	inactive
C1COCO1	inactive
CN(C)c1ccc(O)c2c1C[C@H]1C[C@H]3[C@H](N(C)C)C(=O)C(C(N)=O)=C(O)[C@@]3(O)C(=O)C1=C2O	inactive
CC(C)N(c1ccccc1)C(C)C	inactive
Cc1c(C(=O)O)c(O)cc2c1C(=O)c1c(O)c([C@@H]3O[C@H](CO)[C@@H](O)[C@H](O)[C@H]3O)c(O)c(O)c1C2=O	inactive
Cc1cc(C(=C2C=CC(=Nc3ccc(S(=O)(=O)O)cc3S(=O)(=O)O)C=C2)c2ccc(Nc3ccc(S(=O)(=O)O)cc3)cc2)ccc1N	inactive
CC1=CC(=O)CCC1	inactive
CC(C)OC(=O)CCC(=O)OC(C)C	inactive
CC(C)(COC(=O)c1ccccc1)COC(=O)c1ccccc1	inactive
CC/C(C)=N\O[Si](C)(O/N=C(\C)CC)O/N=C(\C)CC	inactive
CCCNCCC	inactive
CNCc1ccc(NC(=O)c2c[nH]c3c2C(=O)CCC3)cc1	inactive
COc1ccc(CCN(C)CCCN2CCc3cc(OC)c(OC)cc3CC2=O)cc1OC	inactive
O=C(O)c1ccc2cc(C(=O)O)ccc2c1	inactive
C/C=C1\[C@H]2C=C(C)C[C@]1(N)c1ccc(=O)[nH]c1C2	inactive
O=CN(CCO)CCO	inactive
CC(C)C=O	inactive
COc1cccc2sc(N)nc12	inactive
CC1CCCCN1CCCOC(=O)c1ccc(OC2CCCCC2)cc1 (stereo not given)	inactive
CC(C)CCCC(C)CC=O (stereo not given)	inactive

Compound	Potency
N#CCCNCCC#N	inactive
CC(C)(C)c1ccc(N)cc1	inactive
S=P(N1CC1)(N1CC1)N1CC1	inactive
O=C(Cl)c1ccc(Cl)cc1Cl	inactive
CC[N+](C)(CC)CC	inactive
CN(C)CCOC(c1ccccc1)c1ccccc1	inactive
CCCCCCC#CC(=O)OC	inactive
Brc1c(NC2=NCCN2)ccc2nccnc12	inactive
CCOC(=O)OC(C)OC(=O)[C@@H]1N2C(=O)[C@@H](NC(=O)[C@H](N)c3ccccc3)[C@H]2SC1(C)C (stereo not given in full)	inactive
C1CCOC1	inactive
COc1cc([C@@H]2c3cc4c(cc3[C@@H](O[C@@H]3O[C@@H]5CO[C@@H](C)O[C@H]5[C@H](O)[C@H]3O)[C@H]3COC(=O)[C@H]23)OCO4)cc(OC)c1O	inactive
O=S(=O)(O)c1cc(Cl)c(Cl)cc1Cl	inactive
CC(=O)Oc1ccc2c(c1)CC[C@@H]1[C@@H]2CC[C@]2(C)[C@@H](O)CC[C@@H]12	inactive
O=S(=O)(O)c1cc(O)ccc1O	inactive
O=S1(=O)CCCC1	inactive
CC(CN)CC(C)(C)CCN (stereo not given)	inactive
CN1[C@@H]2CC(OC(=O)[C@H](CO)c3ccccc3)C[C@H]1[C@@H]1O[C@@H]12 (stereo not given in full)	inactive
COC(=O)CC(C)CCC=C(C)C (stereo not given)	inactive
CO[C@@]12[C@H](COC(N)=O)C3=C(C(=O)C(C)=C(N)C3=O)N1C[C@@H]1N[C@@H]12	inactive
O=C(O)CCCl	inactive
